# From PubChem
# A selection: hits, their analogues and other compounds. The true share with any hit is near 3.6%.
# MITF act: activators of MITF-driven TRPM1 promoter activity in SK-MEL-5 cells. SK-MEL-5 TRPM1-promoter luciferase, 24 h; % of positive control, neutral wells = 0. activation, % at 12.5 µM. 0.75% of 300,000 active;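 active = mean activation of at least 80% with every replicate also reaching 80%; inconclusive = mean reaches 80% but some replicate falls short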;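 note: 0% = neutral control wells and 100% = parthenolide positive control wells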
# A3G deaminase: APOBEC3G (human) deaminase inhibition. Q9HC16. recombinant A3G, ssDNA deamination FAM/TAMRA fluorescence. inhibition, % at 20 µM. 0.28% of 330,000 active. AID 493012;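 active = inhibition of at least 40% at 20 µM, with no more than 30% in the related APOBEC3A deaminase screen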;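 note: plate controls were DMSO wells with A3G for no effect and wells lacking A3G enzyme for full effect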
# PHOSPHO1 block: PHOSPHO1 (human) inhibition | recombinant PHOSPHO1, absorbance phosphatase assay | inhibition, % at 13.3 µM | Q8TCT1 | 1.1% of 290,000 active; in the data active = inhibition above about 60%
# Target sequence (Q8TCT1 whole entry, looked up): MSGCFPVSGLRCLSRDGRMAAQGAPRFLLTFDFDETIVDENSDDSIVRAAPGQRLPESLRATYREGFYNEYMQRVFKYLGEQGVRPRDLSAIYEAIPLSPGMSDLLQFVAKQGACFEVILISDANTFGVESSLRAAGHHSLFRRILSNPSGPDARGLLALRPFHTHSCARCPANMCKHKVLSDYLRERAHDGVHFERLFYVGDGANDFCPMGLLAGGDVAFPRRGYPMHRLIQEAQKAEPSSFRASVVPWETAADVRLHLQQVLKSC
# esBAF inh: blocks esBAF chromatin remodeling in mouse ES cells; 2% of 350,000 active; AID 602393; Bmi1-luciferase knock-in reporter, 24 h; 100% = twice the neutral-well signal; reporter increase, % at 12.5 µM; in the data active = activation above about 40%; inconclusive = no clear call, values can overlap the other calls;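 note: 0% = median of the plate's neutral control wells and 100% = double that signal; a rise in the Bmi1 reporter signal indicates esBAF inhibition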
# Wnt act: activates Wnt/beta-catenin signaling in a reporter cell assay | activator, plate reader | activation, % at 9.35 µM | 1.2% of 300,000 active | AID 743398; in the data active = activation above about 30%, passing the limit was not always enough; inconclusive = no clear call, values can overlap the other calls;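 note: 0% = neutral control wells and 100% = positive control wells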
# A3A deaminase: human APOBEC3A DNA deaminase inhibition; 0.41% of 330,000 active; P31941; inhibition, % at 20 µM; recombinant A3A, FAM/TAMRA ssDNA deamination fluorescence;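 active = at least 40% inhibition at 20 µM here, with at most 30% in a related deaminase screen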;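 note: plate controls were A3A with DMSO for no effect and wells lacking A3A enzyme for full effect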
# Target sequence (P31941 whole entry, looked up): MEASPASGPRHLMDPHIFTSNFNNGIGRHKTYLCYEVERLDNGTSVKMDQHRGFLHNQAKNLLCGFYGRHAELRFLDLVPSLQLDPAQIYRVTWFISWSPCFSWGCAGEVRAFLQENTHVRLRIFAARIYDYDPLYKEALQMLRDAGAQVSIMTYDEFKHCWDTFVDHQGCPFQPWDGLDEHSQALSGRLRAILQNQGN
# Numbers without * were called inactive; ? = inconclusive; · = not tested or not shown.
SMILES,MITF act,A3G deaminase,PHOSPHO1 block,esBAF inh,Wnt act,A3A deaminase
O=C(NC(=S)Nc1ccc(NC(=O)c2cccs2)cc1)c1cc2ccccc2o1,-0.9,-4.7,-8.6,·,·,-0.3
CN(C)CC(=O)N1[C@H](CO)[C@@H](c2ccc(-c3ccc(C(=O)N(C)C)cc3)cc2)[C@@H]1C#N,·,·,·,-1.0,·,·
COc1ccc(OC)c(NC(=S)NCCSc2ccc(C)cc2)c1,-2.0,0.7,4.2,·,-1.9,2.6
Clc1ccc(-c2nc3cnccn3c2Nc2ccc3c(c2)OCO3)cc1,·,-6.8,30.2,-8.9,-3.0,-2.8
CCOC(=O)CSc1ccc(-c2nc3ccccc3[nH]2)cn1,4.7,-8.6,5.9,-6.6,13.2,-3.1
O=C(Cn1cc(SCc2ccccc2Cl)c2ccccc21)N1CCOCC1,28.1,-0.8,-3.4,82.2*,·,-0.8
S=c1[nH]nc(-c2cc(-c3ccco3)[nH]n2)n1-c1cccc2ccccc12,23.2,-2.9,93.8*,2.1,-4.4,-1.8
CCN(CC)C(=O)c1cc2sc3ccccc3c2s1,97.8*,-6.4,-6.8,80.4*,·,-13.9
Cc1ccccc1S(=O)(=O)NCC[C@@H]1CC[C@@H](NC(=O)C2CCOCC2)[C@@H](CO)O1,·,·,·,-1.6,·,·
COc1ccc2c(C)cc(N3CCCCCC3)nc2c1,12.5,-8.7,28.3,·,-0.7,-4.6
COc1cccc(/C=N/Nc2ccc(S(=O)(=O)O)cc2)c1O,2.7,-6.4,92.2*,6.3,·,-1.5
CCCC(=O)Nc1ccc2c(c1)OC[C@H](C)N(Cc1cccc(F)c1)C[C@H](C)[C@H](OC)CN(C)C2=O,·,·,·,-1.9,·,·
C=CCn1c(SCc2nc3ccccc3[nH]2)nnc1-c1ccc(OC)cc1,-12.6,-7.5,91.4*,-10.0,·,0.1
O=S(=O)(c1ccc(F)cc1)N1CCCCN2[C@H](CO)[C@H](c3ccc(C4=CCCCC4)cc3)[C@@H]2C1,·,·,·,-4.9,·,·
CC(C)(C)c1ccc(C(=O)NCCCNC(=O)c2cccnc2)cc1,12.5,-6.7,23.9,47.1*,-4.0,-0.9
O=C(Nc1cccc(-c2csc(Nc3ccccc3)n2)c1)c1ccccc1,106.4*,-10.7,17.7,57.4*,26.9,-0.5
CC(C)C(=O)Nc1ccc2c(c1)C(=O)N(C)[C@@H]1CC[C@H](CC(=O)NCc3ccc(F)cc3)O[C@H]1CO2,·,·,·,1.6,·,·
C[C@H](NC(=O)[C@@H]1[C@@H](CO)[C@@H]2Cn3c(cccc3=O)[C@@H]2N1S(C)(=O)=O)c1ccccc1,·,·,·,2.4,·,·
CCCN1[C@@H]2c3ccc(-c4ccccc4)c(=O)n3C[C@H]1[C@H](CO)[C@H]2C(=O)NCCCN1CCOCC1,·,·,·,4.3,·,·
CC(=O)c1ccc(Nc2nc(-c3cccnc3)cs2)cc1,·,-6.9,9.2,51.5*,4.2,0.5
CC(C)(C)c1ccc(N2C(=O)Cc3c2nc(N)c(C#N)c3N)cc1,·,-8.6,-6.8,51.1*,·,-5.2
CC(=O)c1ccc(OCCOc2ccc([N+](=O)[O-])cc2)cc1,4.9,-4.5,34.0,0.8,-0.3,-2.4
O=C(O)C1Nc2c(C(=O)N3CCOCC3)cccc2C2C=CCC12 (stereo not given),2.2,76.9,62.7*,·,·,95.2
COc1ccc2cc3cc(C(=O)N4CC(C)CC(C)C4)oc3nc2c1 (stereo not given),54.6,-5.2,26.1,57.6*,·,-1.2
CCOC(=O)C1CCN(C(c2cc3ccc(C)cc3[nH]c2=O)c2nnnn2C2CCCCC2)CC1 (stereo not given),-1.0,-6.8,91.7*,·,·,-3.6
SMILES,MITF act,A3G deaminase,PHOSPHO1 block,esBAF inh,Wnt act,A3A deaminase
CCOC(=O)c1ccc(NC(=O)Cn2nnc3ccccc32)cc1,·,-0.6,-12.0,94.6*,0.3,0.3
CCc1ccc(/C=C2/SC(=S)N(CCC(=O)Nc3ccc(C(=O)O)cc3)C2=O)cc1,13.5,-6.9,22.6,3.4,17.5,-4.6
COc1ccc(NC(=O)N2CCCC(c3nc(-c4ccc(OC)cc4)no3)C2)cc1 (stereo not given),2.4,-3.6,23.4,21.3,20.2,-1.6
COc1cccc(NC(=O)Nc2ccc3c(c2)C(=O)N(C)[C@H]2CC[C@@H](CC(=O)O)O[C@@H]2CO3)c1,·,·,·,-13.9,·,·
Cc1noc(C)c1S(=O)(=O)Nc1ccc2c(c1)C(=O)N([C@H](C)CO)C[C@H](C)[C@@H](CN(C)CC1CCCCC1)O2,·,·,·,-5.4,·,·
O=S(=O)(c1ccc2c(c1)OCCO2)N1CCN(Cc2ccc3c(c2)OCO3)CC1,·,-3.0,9.7,0.0,-5.1,-0.6
CCOC(=O)c1sc(S(C)(=O)=O)c2c1CCc1conc1-2,·,-5.9,29.0,·,54.8*,-5.1
N#Cc1ccccc1NC(=O)COC(=O)/C=C/c1cn(-c2ccccc2)nc1-c1ccc(Cl)cc1,-22.1,·,60.0*,-10.8,-1.5,·
CCc1c(C(=O)Nc2ccc(C)c(C)c2)[nH]c(C)c1C(C)=O,88.5*,-7.5,28.0,70.8*,11.8,-3.1
CSc1ccc(CN(C)C(=O)c2cc3ccccc3o2)cc1,57.6,-0.1,4.3,57.5*,-1.2,10.2
C[C@@H]1CN([C@@H](C)CO)C(=O)c2ccccc2-c2ccccc2CO[C@@H]1CN(C)C(=O)Nc1cccc(F)c1,·,·,·,0.5,·,·
CSc1nsc(SCC(=O)Nc2ccc(OC(C)=O)cc2)n1,89.5*,-4.9,29.5,·,40.7*,-1.5
Brc1ccc(-c2nc(-c3ccccc3)no2)o1,26.2,-1.9,18.9,24.0,49.7*,1.8
Cc1cc(C)c2c(c1)NC(C(=O)O)C1CC=CC21 (stereo not given),·,70.1,45.3,-6.1,-0.5,79.6
COc1cc(C)ccc1OCc1cc(C(=O)NC2CCOCC2)no1,·,·,·,46.9*,-2.2,·
COCC#Cc1ccc2c(c1)O[C@@H](CN(C)Cc1ccccn1)[C@H](C)CN([C@H](C)CO)S2(=O)=O,·,·,·,7.2,·,·
Cc1ccnc(NC(=O)Nc2ccc(F)cc2)c1,42.2,1.3,-6.6,·,·,6.3
CN(C)c1ccc(NC(=O)c2ccc(N3CCOCC3)nc2)cc1,31.6,-1.2,19.2,50.7*,8.6,2.2
CCCn1c(C)cc(C(=O)CN2C(=O)c3ccccc3C2=O)c1C,8.3,-3.0,·,·,43.1*,1.5
CCN1C(=O)CC(N2CCN(c3ccc(C(=O)c4ccccc4)cc3)CC2)C1=O (stereo not given),48.2,-3.0,-64.8,54.8*,-0.8,0.2
CCCC(C)C(=O)Nc1nc(C)c(-c2csc(Nc3ccccc3OC)n2)s1 (stereo not given),-0.8,10.7,74.3*,3.6,-6.3,0.3
COc1ccc(NC(=O)Nc2ccc3c(c2)CC(=O)N([C@@H](C)CO)C[C@H](C)[C@@H](CN(C)C(=O)Nc2ccc(C(F)(F)F)cc2)O3)cc1,·,·,·,1.0,·,·
COc1ccc2c(c1)CCc1sc(NC(=O)c3ccco3)nc1-2,58.1,-6.7,42.5,22.6,·,-4.2
COC(=O)c1cc(-c2ccc(C)cc2)n[nH]1,15.3,-1.8,47.7,·,?,-1.6
